Experimental data reported in PubChem BioAssay (Tox21).
Records with an inconclusive call do not appear. Active and inactive are the calls of the source. Calls follow the shape of the dose curve; as a rule, active = well fitted curve in the direction sought with a large enough effect in the repeat runs; inconclusive = weak or mixed curves; inactive = no such curve, though single readings can be large; an effect the other way counts as inactive or inconclusive.

Experiments:
[1] = qHTS RealTime-Glo MT Cell Viability Assay in HEK293 cells - 32 hour (AID 1224868); also: top concentration of the series differs between compounds; nearly all actives have a fitted effect of over 50% in size
Method in brief: (§1)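 HEK293 cells were seeded at 600 cells/well together with NanoLuc luciferase and cell-permeant prosubstrate, preincubated 5 h at 37 C/5% CO2, then given compound in DMSO by pintool. Luminescence from viable-cell prosubstrate reduction was read repeatedly over 40 h.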

[2] = qHTS RealTime-Glo MT Cell Viability Assay in HepG2 cells - 40 hour (AID 1224870); also: nearly all actives have a fitted effect of over 50% in size
Method in brief: (§2)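 Real-time viability: cells seeded at 600 per well together with NanoLuc and cell-permeant prosubstrate, compounds added after 5 h incubation. Luminescence tracked at 0, 8, 16, 24, 32 and 40 h of exposure.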

[3] = A CellTox Green Cytotoxicity Assay to monitor cytotoxicity in HEK293 cells - 40 hour (AID 1224871); also: nearly all actives have a fitted effect of over 45% in size
Method in brief: (§3)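 Seeding of HEK293 cells together with cytotoxicity dye preceded a 5 h incubation at 37 C/5% CO2. Test compounds in DMSO were then added and fluorescence monitored across 40 h.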

[4] = qHTS RealTime-Glo MT Cell Viability Assay in HEK293 cells - 16 hour (AID 1224872); also: top concentration of the series differs between compounds; nearly all actives have a fitted effect of over 50% in size
Method in brief: as §1

[5] = qHTS RealTime-Glo MT Cell Viability Assay in HepG2 cells - 8 hour (AID 1224873); also: nearly all actives have a fitted effect of over 55% in size
Method in brief: as §2

[6] = qHTS RealTime-Glo MT Cell Viability Assay in HEK293 cells - 40 hour (AID 1224874); conditions: RealTime-Glo luminescence, stronger effect = lower value; also: nearly all actives have a fitted effect of over 50% in size
Method in brief: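 Tox21 screen in HEK293 using RealTime-Glo MT chemistry, with cells and reagent co-dispensed. Luminescence proportional to viable cell number was captured at intervals during 40 h compound exposure at 37 C.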

[7] = A CellTox Green Cytotoxicity Assay to monitor cytotoxicity in HEK293 cells - 24 hour (AID 1224875); also: series mostly up to about 77 µM; nearly all actives have a fitted effect of over 45% in size
Method in brief: as §3

[8] = A CellTox Green Cytotoxicity Assay to monitor cytotoxicity in HepG2 cells - 16 hour (AID 1224876); also: nearly all actives have a fitted effect of over 45% in size
Method in brief: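 Nonlytic assay: viable cells exclude the dye, so fluorescence scales with cell death. HepG2 at 600 cells/well, compounds added after 5 h, signal read across 40 h.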

[9] = qHTS RealTime-Glo MT Cell Viability Assay in HepG2 cells - 32 hour (AID 1224877); also: nearly all actives have a fitted effect of over 55% in size
Method in brief: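 HepG2 cells were seeded at 600 cells/well together with NanoLuc luciferase and a cell-permeant prosubstrate, preincubated 5 h at 37 C/5% CO2, then pin-dosed with compounds in DMSO. Nonlytic luminescence from viable cells was read at each time point.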

[10] = A CellTox Green Cytotoxicity Assay to monitor cytotoxicity in HEK293 cells - 0 hour (AID 1224869); also: nearly all actives have a fitted effect of over 50% in size
Method in brief: as §3
% is scaled to controls: 0 for no effect and ±100 for the full control effect.

Cc1ccc(O)c(C(=O)c2ccccc2)c1
inactive: outcome [1] | outcome [2] | Potency [3] | outcome [4] | outcome [5] | max response [6] -5.5% | Potency [7] | Potency [8] | outcome [9]

N#CC1(N)CCCCC1
inactive: outcome [1] | outcome [10] | Potency [3] | outcome [4] | outcome [5] | max response [6] 6.54% | Potency [7] | Potency [8] | outcome [9]

C[C@@H]1NC(=O)[C@@H](N)CNC(=O)[C@H](C2CCNC(N)=N2)NC(=O)/C(=C/NC(N)=O)NC(=O)[C@H](CNC(=O)C[C@@H](N)CCCN)NC1=O (stereo not given in full)
inactive: activity change, negative = cytotoxic [1] 0.857% [at 0.29 µM] | cytotoxicity [10] 0.414% [at 0.29 µM] | cytotoxicity increase [3] 21.6% [at 0.29 µM] | activity change, negative = cytotoxicity [4] 0.93% [at 0.29 µM] | max response [6] 0.0952% | activity change [7] 19.3% [at 0.29 µM, stronger effect = higher value] | cytotoxicity increase [8] -2.83% [at 0.29 µM] | activity change, negative = cytotoxic [9] 3.72% [at 0.29 µM]

CC(=O)OC/C=C(/C)CCC=C(C)C
inactive: outcome [1] | outcome [10] | Potency [3] | outcome [4] | outcome [5] | max response [6] -1.6% | Potency [7] | Potency [8] | outcome [9]

CCCCC(O)/C=C(C)/C=C/C=C/C(=O)N1CCCC1=O (stereo not given)
inactive: outcome [1] | outcome [10] | outcome [4] | outcome [5] | max response [6] 2.14% | Potency [7] | Potency [8] | outcome [9]

CCOC(=O)c1ccc(N(C)C)cc1
inactive: outcome [1] | outcome [10] | Potency [3] | outcome [4] | outcome [5] | max response [6] -8.74% | Potency [8] | outcome [9]

O=CN1CCCCC1
inactive: outcome [1] | outcome [2] | Potency [3] | outcome [4] | outcome [5] | max response [6] 1.3% | Potency [7] | Potency [8]

COC(=O)c1ccc(NC(C)=O)cc1OC
inactive: outcome [1] | outcome [2] | Potency [3] | outcome [4] | outcome [5] | max response [6] 3.94% | Potency [7] | Potency [8] | outcome [9]

CCCCCCCCCCCCCCBr
inactive: outcome [1] | outcome [10] | Potency [3] | outcome [4] | outcome [5] | max response [6] -1.85% | Potency [7] | Potency [8] | outcome [9]

CCCCCCCCOCCC#N
inactive: outcome [1] | outcome [10] | outcome [4] | max response [6] -1.56% | Potency [7] | Potency [8] | outcome [9]

CC/C=C\CCCCCCCCCCOC(C)=O
inactive: outcome [1] | outcome [10] | Potency [3] | outcome [4] | max response [6] -0.318% | Potency [7] | Potency [8] | outcome [9]

O=P(O)(O)C(O)(Cc1cccnc1)P(=O)(O)O
inactive: outcome [1] | outcome [10] | outcome [4] | outcome [5] | max response [6] -1.75% | Potency [8]

CC(C)(C)C(=O)CC(=O)C(C)(C)C
inactive: outcome [1] | outcome [10] | Potency [3] | outcome [4] | outcome [5] | max response [6] -12.1% | Potency [7] | Potency [8] | outcome [9]

CC12CCCC=C1C(=O)OC2=O (stereo not given)
inactive: outcome [1] | outcome [2] | Potency [3] | outcome [4] | outcome [5] | max response [6] 7.32% | Potency [7] | Potency [8] | outcome [9]

CCCCCCCOC(C)=O
inactive: outcome [1] | outcome [2] | Potency [3] | outcome [4] | outcome [5] | max response [6] -2.34% | Potency [7] | Potency [8] | outcome [9]

C/C(=N\O)c1ccc(OCC(=O)N2CCCCC2)cc1
inactive: outcome [1] | outcome [10] | Potency [3] | outcome [4] | outcome [5] | max response [6] -11.7% | Potency [7] | Potency [8] | outcome [9]

CCN1CCN(C(=O)N[C@@H](C(=O)N[C@@H]2C(=O)N3[C@@H]2SC(C)(C)[C@H]3C(=O)O)c2ccccc2)C(=O)C1=O
inactive: outcome [1] | outcome [10] | Potency [3] | outcome [5] | max response [6] 1.08% | Potency [7] | Potency [8] | outcome [9]

COc1cc(C(=O)NC2CCCNC2)cc(OC)c1OC (stereo not given)
inactive: outcome [1] | outcome [10] | Potency [3] | outcome [4] | max response [6] 1.36% | Potency [7] | Potency [8]

O=C(O)Cc1ccccc1Oc1ccc(Cl)cc1Cl
inactive: outcome [1] | outcome [2] | Potency [3] | outcome [4] | outcome [5] | max response [6] 4.29% | Potency [7] | Potency [8] | outcome [9]

CC1(C)C(=O)C(C)(C)C1=O
inactive: outcome [1] | outcome [10] | Potency [3] | outcome [4] | outcome [5] | max response [6] 6.04% | Potency [7] | Potency [8] | outcome [9]

CC(C)(C)OC=O
inactive: outcome [1] | outcome [2] | outcome [4] | outcome [5] | max response [6] 8.37% | Potency [8] | outcome [9]

CC(C)(Sc1cc(C(C)(C)C)c(O)c(C(C)(C)C)c1)Sc1cc(C(C)(C)C)c(O)c(C(C)(C)C)c1
inactive: outcome [1] | outcome [2] | Potency [3] | outcome [5] | max response [6] 3.52% | Potency [8]

CCOc1ccccc1OCCN[C@H](C)Cc1ccc(OC)c(S(N)(=O)=O)c1
inactive: outcome [1] | Potency [3] | max response [6] -2.4% | Potency [8] | outcome [9]

CC(C)OC(=O)C(C(=O)OC(C)C)=C1SC=CS1
inactive: outcome [10] | outcome [2] | Potency [3] | outcome [5] | Potency [7] | Potency [8]

NC[C@H]1O[C@H](O[C@H]2[C@H](O)[C@@H](O[C@H]3O[C@H](CO)[C@@H](O)[C@H](N)[C@H]3O)[C@H](N)C[C@@H]2N)[C@H](N)[C@@H](O)[C@@H]1O
inactive: activity change, negative = cytotoxic [1] 4.09% [at 15.8 µM] | activity change, negative = cytotoxic [2] 0.593% [at 15.8 µM] | cytotoxicity increase [3] -1.49% [at 15.8 µM] | activity change, negative = cytotoxicity [4] 6.75% [at 15.8 µM] | max response [6] 5.23% | cytotoxicity increase [8] 0.586% [at 15.8 µM]

C[Si](C)(C)O[Si](O)(O)O
inactive: outcome [1] | outcome [2] | Potency [3] | outcome [5] | max response [6] 0.476% | Potency [7] | Potency [8] | outcome [9]
